Screen size: about 310,000 compounds; about 1,400 (0.45%) were called active.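 The calls were made as follows: active = B-score, a plate-corrected calcium signal, over three deviations above library mean, with baseline fluorescence within five deviations of library mean; inactive = the rest.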 The list comes from a sample in which actives are over-represented; it also holds similar structures and randomly drawn compounds.

Among the data in PubChem BioAssay AID463165 (Johns Hopkins Ion Channel Center, 2010) are B-score values, retold here.

The target in this assay is Regulator of G-protein signaling 4 (Homo sapiens) (UniProt P49798). The assay can be described thus: RGS4 inhibitors, primary screen, cell-based, HEK293 M3R inducible RGS4, calcium flux (AID 463165).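 Also: RGS4 expression induced by doxycycline in cells with stable M3 receptor.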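 As to B-score: B-score is computed from the integrated fluorescence ratio over baseline after carbachol; higher B-score means a larger calcium signal and so more RGS4 inhibition.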 The note with it: Fluo-4 calcium flux, at 10 µM, triggered by carbachol at its EC20; stronger effect = higher value. A general note: Calcium assays in cells follow changes in intracellular calcium, usually with a dye or a luminescent sensor.
Sequence of Regulator of G-protein signaling 4 (Homo sapiens) (P49798 whole entry, looked up): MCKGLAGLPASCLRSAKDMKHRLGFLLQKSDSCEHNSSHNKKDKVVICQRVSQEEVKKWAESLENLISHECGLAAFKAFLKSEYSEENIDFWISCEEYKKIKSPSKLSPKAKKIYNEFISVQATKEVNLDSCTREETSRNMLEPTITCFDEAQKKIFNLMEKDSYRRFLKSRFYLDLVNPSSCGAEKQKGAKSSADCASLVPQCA
In the case of `O=C(CN1CCC(O)(c2ccccc2)CC1)Nc1ccc2c(c1)OCCO2`, the B-score entry was “inactive”. For `O=C(/C=C/c1ccc(Cl)c([N+](=O)[O-])c1)c1cccnc1`, the B-score is 11 (active).

In the case of `Cc1ccc2c(c1)N(CC(=O)NCCc1ccc(Cl)cc1)C(=O)c1cccnc1O2`, the B-score entry was “inactive”.

On to `COc1ccc(C)cc1NC(=O)CSc1nnc2ccc(-c3ccccn3)nn12`, for which the B-score result is “inactive”.

As to `Cc1nc2ccccc2c(=O)n1-c1ccc(NS(=O)(=O)c2ccc(F)cc2F)cc1`, the B-score result is “inactive”. In the case of `Cc1ccc(N(C(=O)c2ccc(CN3CCOCC3)o2)C(C(=O)NCCC(C)C)c2cccs2)c(C)c1` (stereo unspecified), the B-score entry was “inactive”.

Take `CNc1nc(-c2ccccc2)cc(-c2ccccc2)n1`: the B-score entry is “inactive”. The value for `COc1ccc2oc(C(=O)OCC(=O)N(CC(C)C)c3c(N)n(Cc4ccccc4)c(=O)[nH]c3=O)c(C)c2c1` was “inactive”; that for `N#C/C(=C\C1=C(N2CCOCC2)C(=C\c2ccccc2)/CC1)C(=O)Nc1ccccc1F` was “inactive”; that for `CC(CO)N1CCS(=O)(=O)CC1` (stereo unspecified) was “inactive”. Regarding `CCOC(=O)c1ccc(NC(=O)c2cccnc2)cc1`, the B-score entry is “inactive”. On to `O=C1CCNCCN1[C@H](CO)Cc1ccccc1`, for which the B-score result was “inactive”. Take `CCOCCCNC(=O)c1cc2c(=O)n3ccccc3nc2s1`: the B-score result was “inactive”. With `Cc1c(NC(=O)c2cccnc2)c(=O)n(-c2ccccc2)n1C`, the B-score entry was “inactive”. The value for `Cc1nc(Nc2ccc(S(=O)(=O)N3CCCC3)cc2)c2nnn(Cc3ccccc3)c2n1` was “inactive”; that for `CS(=O)(=O)N(CC(O)Cn1c2ccccc2c2ccccc21)c1cccc2ccccc12` (stereo unspecified) was 7.61 (active). For `CC(=O)Nc1ccc(S(=O)(=O)Nc2nc(-c3ccc(C(C)(C)C)cc3)cs2)cc1`, the B-score is 5.98 (active). Consider `[O-][n+]1ccc(OCc2ccccc2)cc1`, for which the B-score entry is “inactive”.

Turning to `CCOc1cc2[nH]c(=S)n(Cc3ccc(C(=O)N4CCN(C)CC4)cc3)c(=O)c2cc1OCC`, the B-score entry was “inactive”.

Take `O=C(c1cccnc1)N(c1cc2sc(=O)oc2c2ccccc12)S(=O)(=O)c1ccccc1`: the B-score entry is “inactive”. In the case of `Cc1ccc(C(=O)/C=C/c2c(C)nn(-c3ccccc3)c2Cl)cc1`, the B-score entry was “inactive”.

As to `COc1ccc(Oc2cn[nH]c2-c2ccc(OC)cc2O)cc1`, the B-score entry is “inactive”. The value for `O=C(OCc1ccc([N+](=O)[O-])cc1)C1CC(=O)N(Cc2ccccc2Cl)C1` (stereo unspecified) was “inactive”. For `COc1ccc(C(C[N+](=O)[O-])n2nc(C)cc2C)cc1` (stereo unspecified), the B-score was 5.35 (active). `O=c1[nH]c(N2CCOCC2)nc2ccccc12`: the B-score result is “inactive”. Turning to `C#CCOc1ccc(/C=C2/C(=O)NN(c3ccccc3)C2=O)cc1OC`, the B-score was 7.25 (active). Consider `Cc1cccc(C)c1-n1c(C)cc(/C=C2\C(=O)NN(c3ccccc3)C2=O)c1C`, for which the B-score result was “inactive”. With `Oc1ccc(Br)cc1C=Nc1ccc2[nH]ncc2c1`, the B-score result was “inactive”. For the compound `C=CC(COCc1ccccc1)N(Cc1ccccc1)S(=O)(=O)c1ccccc1Br` (stereo unspecified), the B-score result is “inactive”. On to `COCCn1c(SCC(=O)c2[nH]c(C)c(C(C)=O)c2C)nc2ccccc2c1=O`, for which the B-score entry is “inactive”. As for `COc1ccc(NC(=O)/C(Cl)=C(/Cl)S(=O)Cc2ccc(C)cc2)cn1` (stereo unspecified), the figure is 5.83 (active); as for `O=C(O)C1C2C=CC(O2)C1C(=O)NCCc1cccc(Cl)c1` (stereo unspecified), “inactive”; as for `Cc1cccc(N2C(=O)c3ccc(C(=O)Nc4cccc(C(=O)O)c4)cc3C2=O)c1`, “inactive”. As for `O=S(=O)(Cc1cc(Sc2ccccc2)nc(-c2ccccc2)n1)c1ccccc1`, the entry is “inactive”. Consider `COc1ccc(CN(C(=O)CSc2nnc(-c3ccc(OC)c(OC)c3)o2)c2ccc(F)cc2)cc1`, for which the B-score result is “inactive”. With `COc1ccc(/C=C/C(=O)c2ccc(OC)cc2O)cc1`, the B-score is 6.02 (active).

Consider `Nc1nc(Nc2ccccc2F)nc(NC2CCCCC2)c1[N+](=O)[O-]`, for which the B-score entry was “inactive”. On to `COC(=O)c1sccc1NN1C(=O)c2ccccc2C1=O`, for which the B-score entry is “inactive”. `CC(C)c1nc(SCC(=O)Nc2cccc(C(=O)O)c2)c2c3c(sc2n1)CCCC3`: the B-score was 5.64 (active).

Turning to `O=C1CCCN1CCCNC(=S)Nc1ccc(F)c(Cl)c1`, the B-score entry is “inactive”. On to `O=C(O)C1C2C=CC(C2)C1C(=O)NCc1ccccc1` (stereo unspecified), for which the B-score entry is “inactive”. For `Cc1cc(N2CCOCC2)nc(-c2ccc(Br)cc2)n1`, the B-score result was “inactive”. As for `CC(CC(=O)C1C(C)C=CCC1(C)C)NNC(N)=O` (stereo unspecified), the entry is “inactive”; as for `C=CCSc1nc(N)cc(=O)[nH]1`, “inactive”; as for `COc1ccc(C(F)(F)F)cc1N/C=C\c1nnnn1-c1ccc(C)cc1`, “inactive”.

On to `C=CCOc1cccc(C2NC(=O)c3ccccc3O2)c1` (stereo unspecified), for which the B-score result was “inactive”. In the case of `COC(=O)NNC(=O)C1CCC(C)CC1` (stereo unspecified), the B-score result is “inactive”. Turning to `O=C1NC(c2ccc(-c3ccccc3[N+](=O)[O-])o2)C(C(=O)c2ccc(Cl)cc2)C(O)(C(F)(F)F)N1` (stereo unspecified), the B-score was 8.35 (active). Take `Nc1ccc(-c2nnc(-c3ccccc3)o2)cc1`: the B-score result was “inactive”. As for `Oc1c(Cl)cc(Cl)cc1/C=N/c1ncn[nH]1`, the entry is “inactive”; as for `C(=N\N1CCN(c2ccccn2)CC1)/C1=C(N2CCOCC2)C(=C/c2ccccc2)/CC1`, “inactive”. Turning to `CNc1nccc(-c2ccc(Cl)cc2)c1C#N`, the B-score entry was “inactive”. In the case of `Cc1ccc(C)c(Cn2nnc3c(=O)[nH]c(C(=O)Nc4ccc(F)cc4)nc32)c1`, the B-score is 7.87 (active). For the compound `COC(=O)/C=C(\Oc1ccccc1)C1(O)CCCCC1`, the B-score entry is “inactive”.

Regarding `CCCCN1C(=O)C(C)=C(C)C1OCCc1ccc(OC)c(OC)c1` (stereo unspecified), the B-score entry was “inactive”. Consider `CC(=O)C1C(c2cccc(Oc3ccccc3)c2)NC(=O)NC1(O)C(F)(F)F` (stereo unspecified), for which the B-score entry was “inactive”. In the case of `Cc1cc(C)nc(S/C=C/C(=O)c2ccccc2)n1`, the B-score is 10.7 (active). The value for `CCc1ccc(N(C(=O)c2csnn2)C(C(=O)NC2CCCCC2)c2ccncc2)cc1` (stereo unspecified) was “inactive”. As for `COc1ccc(CNS(=O)(=O)c2ccc(-c3cnc(C4CC4)o3)cc2)cc1`, the entry is “inactive”; as for `CC(C)(C)Oc1ccccc1Nc1nc(NCCO)nc(N2CCCC2)n1`, “inactive”.

Take `CC(=O)Nc1cccc(-c2nc3ccccc3s2)c1C`: the B-score result was “inactive”. Turning to `COc1cccc(OC)c1C(=O)Nc1ccc(Cc2ccncc2)cc1`, the B-score entry was “inactive”. The value for `O=C1/C(=C\c2cccnc2)CN(Cc2ccccc2)C/C1=C\c1cccnc1` was 20.8 (active); that for `Nc1ccccc1SCc1cc([N+](=O)[O-])cc2c1OCOC2` was “inactive”; that for `CCc1nn(CCCC(=O)NCc2ccc(C)cc2)c(=O)c2cc3occc3n12` was “inactive”.

For `CC(C)(CNC(=O)c1cc(=O)[nH]c2ccccc12)N1CCOCC1`, the B-score entry was “inactive”. On to `COC(=O)c1cn(CC(=O)NCc2cccs2)c2ccccc12`, for which the B-score entry is “inactive”. For `O=C1Nc2ccc(Br)cc2/C1=N/N=C/C1=C(N2CCOCC2)C(=C\c2ccccc2)/CC1`, the B-score was 13.1 (active). `O=C1C(=O)N(c2ccccc2)c2ccccc21`: the B-score result was “inactive”.

As for `COc1ccc(C(=O)/C=C/c2ccc(OC3CSC3)cc2)cc1`, the B-score entry was “inactive”.

As to `CC(=O)c1cccc(NC(=O)C2CCCN2S(=O)(=O)c2cccc3nsnc23)c1` (stereo unspecified), the B-score entry is “inactive”. The value for `Cc1nc(-c2ccccc2)sc1C(=O)/C=C/c1ccccc1` was 11.9 (active).

In the case of `COc1cc(Br)cc(/C=N/c2ncn[nH]2)c1O`, the B-score was 5.03 (active). Take `NC(=O)NC(=O)CSc1nc2cc([N+](=O)[O-])ccc2n1-c1cccc(C(F)(F)F)c1`: the B-score entry is “inactive”. The value for `CC1CCCCC1NC(=O)c1cc(=O)[nH]c2ccccc12` (stereo unspecified) was “inactive”; that for `Cc1cc(=O)oc2cc(OC(C)C(=O)Nc3ccc(N4CCOCC4)cc3)ccc12` (stereo unspecified) was “inactive”; that for `Cc1ccc2nc(-c3ccc(NC(=O)CN(C)S(=O)(=O)c4ccccc4)cc3)sc2c1` was “inactive”.

As for `CC(OC(=O)CCc1nc(=O)c2ccccc2n1C)C(=O)NCc1ccc2c(c1)OCO2` (stereo unspecified), the B-score entry is “inactive”.

Consider `Nc1nc(-c2ccccc2)cc(-c2ccccc2)n1`, for which the B-score entry was “inactive”. The value for `CCc1ccc(C2C(C#N)=C(N)N(N3CCOCC3)C3=C2C(=O)CC(C)(C)C3)s1` (stereo unspecified) was 4.85 (active); that for `Cc1ccc(-n2c(SCC(=O)N3CCC(C(=O)O)CC3)nc3ccccc3c2=O)cc1C` was “inactive”.
